Experimental data reported in PubChem BioAssay (NCI).
About 83,000 compounds went through this panel and 20% of them were active in at least one assay; those are over-represented in the sample as a whole.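 Compound tested at a single concentration for 48 hours in 96-well plates; a percent growth value below 10 was scored as active.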 Values without a mark were called inactive. Activity calls are given as the source filed them.

Key:
Experiment in all cases: NCI-60 one-dose screen, 48 h (100 = growth as untreated, 0 = no growth, -100 = all killed)
Conditions in all cases: 10 µM
RPMI-8226 leukemia = test system: RPMI-8226 leukemia
OVCAR-8 ovarian = test system: OVCAR-8 ovarian
OVCAR-5 ovarian = test system: OVCAR-5 ovarian
OVCAR-4 ovarian = test system: OVCAR-4 ovarian
SK-OV-3 ovarian = test system: SK-OV-3 ovarian
OVCAR-3 ovarian = test system: OVCAR-3 ovarian
HS 578T breast = test system: HS 578T breast
NCI/ADR-RES ovarian = test system: NCI/ADR-RES ovarian
T-47D breast = test system: T-47D breast
BT-549 breast = test system: BT-549 breast
MDA-MB-435 melanoma = test system: MDA-MB-435 melanoma
SW-620 colon = test system: SW-620 colon
MCF7 breast = test system: MCF7 breast
HCT-116 colon = test system: HCT-116 colon
HCC-2998 colon = test system: HCC-2998 colon
KM12 colon = test system: KM12 colon

SMILES	growth (RPMI-8226 leukemia) [%]	growth (OVCAR-8 ovarian)	growth (OVCAR-5 ovarian) [%]	growth (OVCAR-4 ovarian)	growth (SK-OV-3 ovarian) [%]	growth (OVCAR-3 ovarian) [%]	growth (HS 578T breast) [%]	growth (NCI/ADR-RES ovarian) [%]	growth (T-47D breast) [%]	growth (BT-549 breast) [%]	growth (MDA-MB-435 melanoma) [%]	growth (SW-620 colon) [%]	growth (MCF7 breast) [%]	growth (HCT-116 colon) [%]	growth (HCC-2998 colon)	growth (KM12 colon)
O=C(Nc1nc2ccccc2s1)Nc1ccc([N+](=O)[O-])cc1Cl	36.9	-26.4% (active)	105	-45.6% (active)	63.9	38.1	70.7	14.4	61.7	16.2	40.4	95.6	74.3	18.7	76.1%	-32.4% (active)
C[N+](C)(C)c1ncnc2nc[nH]c12	103	102%	80.3	103%	97.3	112	101	94.1	91.7		95.3	120	90.8	97.3	-10.1% (active)	110%
S=c1[nH]ccn1-c1c(Cl)cccc1Cl	89	103%	107	97.1%	102	111	109	102	91.2	88.9	97.3	106	97.8	93.9	99.5%	104%
CCN1CCC2(CC1)OC(c1ccccc1)C(c1ccccc1)O2 (centres undefined)	101	106%	95.4	110%	121	114	115	107	103	110	114	102	99.6		113%	115%
Cc1nc2oc3ccccc3c(=O)c2cc1C(=O)NCc1ccccc1	80.4	90.4%	81.8	67.9%	110	93.3	105	55.4	53.9	88	65.3	72.4	43.8	59.8	37.9%	31.3%
NC(=O)CC1(c2ccccc2)CCCCC1	99.1	107%	111	103%	103	103	115	107		102	109	108	96.4	95.6	102%	101%
Clc1cccc(-c2nc(-c3cccs3)no2)c1	93.7	107%	108	65.8%	106	104	136	107	66.7	111	111	106	36.8	92.4	32.9%	92.4%
